{"source": "PubChem BioAssay (NCI)", "assay": "NCI Yeast Anticancer Drug Screen. Data for the rad50EPP+ strain (AID 151);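 note: 0% = growth of vehicle-treated control cultures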", "conditions": "S. cerevisiae rad50 mutant strain, hits give high values", "description": "Growth inhibition of yeast strains with defined genetic alterations is measured as a screen for potential anti-cancer activity. Selected strains with alterations in DNA damage repair or cell cycle control were exposed to compounds and growth inhibition was measured relative to vehicle treated controls. The strain used in this assay is rad50EPP+", "note": "The panel holds about 79,000 compounds, 15% with a hit somewhere; the sample as a whole holds those more often. Values without a mark were called inactive. The source made the active and inactive calls. Cut-off read from the data, not from the text of the source: active = growth inhibition above about 70%; inactive = the rest."}
{"smiles": "O=C(C#Cc1ccccc1)/C=C/c1ccccc1", "values": [{"measurement": "growth inhibition", "setting": "at 1.2 µM", "result": 1, "unit": "%"}, {"measurement": "growth inhibition", "setting": "at 3.7 µM", "result": 20, "unit": "%"}, {"measurement": "growth inhibition", "setting": "at 11.0 µM", "result": 53, "unit": "%"}, {"measurement": "growth inhibition", "setting": "at 33.0 µM", "result": "93% (active)"}, {"measurement": "growth inhibition", "setting": "at 100.0 µM", "result": "94% (active)"}]}
{"smiles": "CN(C)CCNCCCNc1c2ccccc2nc2cccc([N+](=O)[O-])c12", "values": [{"measurement": "growth inhibition", "setting": "at 1.2 µM", "result": 9, "unit": "%"}, {"measurement": "growth inhibition", "setting": "at 3.7 µM", "result": 26, "unit": "%"}, {"measurement": "growth inhibition", "setting": "at 11.0 µM", "result": 69, "unit": "%"}, {"measurement": "growth inhibition", "setting": "at 33.0 µM", "result": "90% (active)"}, {"measurement": "growth inhibition", "setting": "at 100.0 µM", "result": "95% (active)"}]}
{"smiles": "C[C@H](CCC1=NC(C)(C)CO1)C1CCC2[C@@H]3C(O)C[C@@H]4CC(O)CC[C@]4(C)C3CC[C@@]21C", "note": "(stereo not given in full)", "values": [{"measurement": "growth inhibition", "setting": "at 1.2 µM", "result": -4, "unit": "%"}, {"measurement": "growth inhibition", "setting": "at 3.7 µM", "result": -3, "unit": "%"}, {"measurement": "growth inhibition", "setting": "at 11.0 µM", "result": -3, "unit": "%"}, {"measurement": "growth inhibition", "setting": "at 33.0 µM", "result": -4, "unit": "%"}, {"measurement": "growth inhibition", "setting": "at 100.0 µM", "result": 25, "unit": "%"}]}
{"smiles": "S=C1N(c2ccc(Cl)cc2)C2=C(N=Nc3ccccc3)C(=Nc3ccccc3S2)N1c1ccccn1", "values": [{"measurement": "growth inhibition", "setting": "at 1.2 µM", "result": -11, "unit": "%"}, {"measurement": "growth inhibition", "setting": "at 3.7 µM", "result": 3, "unit": "%"}, {"measurement": "growth inhibition", "setting": "at 11.0 µM", "result": 61, "unit": "%"}, {"measurement": "growth inhibition", "setting": "at 33.0 µM", "result": "94% (active)"}, {"measurement": "growth inhibition", "setting": "at 100.0 µM", "result": "97% (active)"}]}
{"smiles": "CC(CN(C)C)C(=O)/C=C/c1ccc(Cl)c(Cl)c1", "note": "(stereo not given)", "values": [{"measurement": "growth inhibition", "setting": "at 1.2 µM", "result": 2, "unit": "%"}, {"measurement": "growth inhibition", "setting": "at 3.7 µM", "result": 10, "unit": "%"}, {"measurement": "growth inhibition", "setting": "at 11.0 µM", "result": 27, "unit": "%"}, {"measurement": "growth inhibition", "setting": "at 33.0 µM", "result": 61, "unit": "%"}, {"measurement": "growth inhibition", "setting": "at 100.0 µM", "result": "89% (active)"}]}
{"smiles": "c1ccc2c(c1)ccn2CCc1c[nH]c2ccccc12", "values": [{"measurement": "growth inhibition", "setting": "at 1.2 µM", "result": -33, "unit": "%"}, {"measurement": "growth inhibition", "setting": "at 3.7 µM", "result": -5, "unit": "%"}, {"measurement": "growth inhibition", "setting": "at 11.0 µM", "result": 23, "unit": "%"}, {"measurement": "growth inhibition", "setting": "at 33.0 µM", "result": 41, "unit": "%"}, {"measurement": "growth inhibition", "setting": "at 100.0 µM", "result": 55, "unit": "%"}]}
{"smiles": "CNC(=S)N/N=C(/C)CCC/C(C)=N/NC(=S)NC", "values": [{"measurement": "growth inhibition", "setting": "at 1.2 µM", "result": -9, "unit": "%"}, {"measurement": "growth inhibition", "setting": "at 3.7 µM", "result": 17, "unit": "%"}, {"measurement": "growth inhibition", "setting": "at 11.0 µM", "result": 37, "unit": "%"}, {"measurement": "growth inhibition", "setting": "at 33.0 µM", "result": 59, "unit": "%"}, {"measurement": "growth inhibition", "setting": "at 100.0 µM", "result": 43, "unit": "%"}]}
{"smiles": "CCCCCCC1OCC(O)C(OCCCC)O1", "note": "(stereo not given)", "values": [{"measurement": "growth inhibition", "setting": "at 1.2 µM", "result": -8, "unit": "%"}, {"measurement": "growth inhibition", "setting": "at 3.7 µM", "result": -4, "unit": "%"}, {"measurement": "growth inhibition", "setting": "at 11.0 µM", "result": 2, "unit": "%"}, {"measurement": "growth inhibition", "setting": "at 33.0 µM", "result": 3, "unit": "%"}, {"measurement": "growth inhibition", "setting": "at 100.0 µM", "result": 50, "unit": "%"}]}
